According to PubChem BioAssay (Tox21):
Records with an inconclusive call do not appear. Active and inactive are the calls of the source. Unless noted, calls follow the shape of the dose curve; as a rule, active = well fitted curve in the direction sought with a large enough effect in the repeat runs; inconclusive = weak or mixed curves; inactive = flat fitted curve, though single readings scatter.

What was measured:
[1] = qHTS assay to test for compound auto fluorescence at 460 nm (blue) in HEK293 cell free culture (AID 720681); settings: cell-free medium, autofluorescence 405/460 nm (blue); series mostly up to 91.3 µM
How it was run: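 Blue fluorescence (Ex 405/Em 460 nm, triamterene-equivalent) was read immediately after pin transfer of compound or DMSO into medium (DMEM, 10% FBS) without cells.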

[2] = qHTS assay to test for compound auto fluorescence at 535 nm (green) in HEK293 cell free culture (AID 720682); settings: cell-free medium, green autofluorescence 485/535 nm; series mostly up to 91.3 µM
How it was run: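 Cell-free medium (DMEM, 10% FBS) receives compound or DMSO by pintool. Plate read directly at Ex 485/Em 535 nm. Signal converted to fluorescein equivalency.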

[3] = qHTS assay to test for compound auto fluorescence at 590 nm (red) in HEK293 cell free culture (AID 720683); settings: cell-free medium autofluorescence, Ex540/Em590 red; series mostly up to 91.3 µM
How it was run: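 Red-channel autofluorescence of compounds in culture medium (DMEM, 10% FBS), no cells, measured at 540/590 nm. Rose Bengal sodium is the reference fluorophore for equivalence.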

[4] = qHTS assay to test for compound auto fluorescence at 590 nm (red) in HepG2 cell free culture (AID 720684); settings: cell-free medium autofluorescence, red 540/590 nm; series mostly up to 91.3 µM
How it was run: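 Plate contents were MEM with 10% FBS plus test compound or DMSO, no cells. Fluorescence was recorded with 540 nm excitation and 590 nm emission.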

[5] = qHTS assay to test for compound auto fluorescence at 460 nm (blue) in HepG2 cell free culture (AID 720685); settings: Cell-free culture medium, blue autofluorescence 405/460 nm; series mostly up to 91.3 µM
How it was run: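 Compound (23 nL) or DMSO pinned into cell-free MEM with 10% FBS; blue fluorescence read at 405/460 nm excitation/emission, expressed as auto-fluorescence equivalency to triamterene.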

[6] = qHTS assay to test for compound auto fluorescence at 535 nm (green) in HepG2 cell free culture (AID 720686); settings: Cell-free medium, green autofluorescence 485/535 nm; series mostly up to 91.3 µM
[7] = qHTS assay to test for compound auto fluorescence at 460 nm (blue) in HepG2 cells (AID 720687); settings: autofluorescence 405/460 nm, 1 h; series mostly up to 91.3 µM
How it was run: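 Blue-channel autofluorescence (Ex/Em 405/460 nm, triamterene-equivalent) was measured after 1 hr compound exposure at 37 C, 5% CO2. Cells were HepG2, plated overnight at 37 C in MEM plus 10% FBS.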

[8] = molecular target: Glucocorticoid receptor (Homo sapiens) (UniProt P04150); experiment: qHTS assay to identify small molecule agonists of the glucocorticoid receptor (GR) signaling pathway (AID 720691; active = well fitted activation curve with a large enough effect in the signal ratio in the repeat runs, not every such curve was filed as active; the % refers to the signal ratio); settings: GR-bla HeLa, beta-lactamase reporter ratio, 18 h; series mostly up to 62.4 µM
How it was run: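 qHTS in GR-bla HeLa cells: 4 h settling at 37 C/5% CO2, 18 h compound incubation at 37 C, 2 h LiveBLAzer B/G FRET substrate at room temperature, fluorescence intensity measured.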

[9] = molecular target: Glucocorticoid receptor (Homo sapiens) (UniProt P04150); experiment: qHTS assay to identify small molecule antagonists of the glucocorticoid receptor (GR) signaling pathway (AID 720692; active = well fitted inhibition curve with a large enough effect in the signal ratio in the repeat runs, not every such curve was filed as active; the % refers to the signal ratio); settings: GR-bla HeLa, beta-lactamase FRET ratio, dexamethasone-stimulated, 18 h; series mostly up to 58.5 µM
How it was run: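 Inhibition of glucocorticoid signalling is measured in HeLa cells with a GRE-controlled beta-lactamase reporter; cells are co-treated with compound and 5 nM dexamethasone (final) for 18 h before FRET substrate readout.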

Measured: Potency

Sequence of Glucocorticoid receptor (Homo sapiens) (P04150 whole entry, looked up): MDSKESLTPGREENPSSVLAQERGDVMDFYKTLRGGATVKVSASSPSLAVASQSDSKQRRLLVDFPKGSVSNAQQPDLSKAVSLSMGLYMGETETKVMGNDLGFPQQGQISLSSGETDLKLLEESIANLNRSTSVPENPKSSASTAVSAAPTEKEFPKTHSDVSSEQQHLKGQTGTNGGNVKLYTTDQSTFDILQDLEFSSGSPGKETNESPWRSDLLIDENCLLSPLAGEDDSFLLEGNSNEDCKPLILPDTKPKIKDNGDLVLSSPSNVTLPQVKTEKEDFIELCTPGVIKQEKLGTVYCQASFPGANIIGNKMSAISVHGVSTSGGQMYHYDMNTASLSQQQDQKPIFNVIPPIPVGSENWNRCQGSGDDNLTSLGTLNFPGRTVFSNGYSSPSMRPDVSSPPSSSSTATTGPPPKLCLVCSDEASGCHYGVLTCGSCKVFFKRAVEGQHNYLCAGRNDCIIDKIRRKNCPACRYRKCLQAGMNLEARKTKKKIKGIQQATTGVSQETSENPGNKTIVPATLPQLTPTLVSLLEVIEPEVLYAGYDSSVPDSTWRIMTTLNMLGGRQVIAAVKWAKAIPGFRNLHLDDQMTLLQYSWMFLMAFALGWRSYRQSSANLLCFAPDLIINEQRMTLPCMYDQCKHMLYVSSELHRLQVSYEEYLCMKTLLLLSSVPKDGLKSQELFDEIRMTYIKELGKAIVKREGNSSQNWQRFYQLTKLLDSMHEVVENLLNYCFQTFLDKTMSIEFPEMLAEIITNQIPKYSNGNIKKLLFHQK

CCCCOC(=O)C(C)OC(=O)CCC (stereo unspecified)
inactive: all assays above

CCCCCCCCC(=O)OCC
not listed: [2]
inactive: all other assays above

CC(C)COC(=O)CC(C(=O)OCC(C)C)S(=O)(=O)O (stereo unspecified)
not listed: [1] | [2]
inactive: all other assays above

COc1ccc(N=Nc2cc(C)c(N=Nc3ccc(S(=O)(=O)O)cc3)cc2OC)cc1
inactive: all assays above

CC(=O)OC(C(=O)c1ccccc1)c1ccccc1 (stereo unspecified)
not listed: [9]
inactive: all other assays above

CC(CC(=O)O)CC(C)(C)C (stereo unspecified)
not listed: [2] | [8] | [9]
inactive: all other assays above

NS(=O)(=O)c1ccc(Cl)c(S(N)(=O)=O)c1
inactive: all assays above

C[C@H](CCC(=O)O)[C@H]1CC[C@H]2[C@@H]3[C@H](O)C[C@@H]4C[C@H](O)CC[C@]4(C)[C@H]3C[C@H](O)[C@]12C
not listed: [9]
inactive: all other assays above

CCCCCC1Nc2cc(C(F)(F)F)c(S(N)(=O)=O)cc2S(=O)(=O)N1 (stereo unspecified)
inactive: all assays above

C[C@H]1O[C@H](O[C@H]2[C@H](O)[C@@H](O)[C@@H](O[C@H]3[C@H](O)[C@@H](O)[C@H](O)O[C@@H]3CO)O[C@@H]2CO)[C@H](O)[C@@H](O)[C@@H]1N[C@H]1C=C(CO)[C@@H](O)[C@H](O)[C@H]1O
not listed: [8]
inactive: all other assays above
